Laboratory results published in PubChem BioAssay (EPA / NIEHS).
Records with an inconclusive call do not appear. Active and inactive are the calls of the source. The calls were made as follows: active = hit-call score of the fitted dose curve at least 0.9, where 1 is the maximum; inconclusive = response in the unintended direction; inactive = score below 0.9.

assay: Tanguay_ZF_120hpf_SNOU_legacy: (Legacy) Oregon State University Tanguay Lab 120 Hour Post-fertilization zebrafish Assay for Snout Malformation (AID 2283637)
Protocol: Tanguay_ZF_120hpf_legacy is a whole embryo, multiplexed endpoint assay using zebrafish larvae exposed for 120 hours post fertilization on a 96-well plate.Tanguay_ZF_120hpf_SNOU_legacy is one of one assay component(s) measured or calculated from the Tanguay_ZF_120hpf_legacy assay. It is designed to make measurements of zebrafish development as detected with brightfield microscopy of developing zebrafish embryos.Data from the assay component Tanguay_ZF_120hpf_SNOU_legacy was analyzed into 1 assay endpoints. This assay endpoint, Tanguay_ZF_120hpf_SNOU_legacy, was analyzed in the positive analysis fitting direction relative to DMSO as the negative control and baseline of activity. Using a type of morphology reporter, gain-of-signal activity can be used to understand changes in developmentals as they relate to the whole embryo. To generalize the intended target to other relatable targets, this assay endpoint is annotated to the zebrafish development intended target family, where the subfamily is embryonic snout morphogenesis.
Zebrafish husbandry: Tropical 5D wild-type adult zebrafish were housed in at an approximate density of 1000 per 100 gallon tank at the Sinnhuber Aquatic Research Laboratory, Oregon State University, Corvallis, OR. Each tank was kept at standard laboratory conditions of 28C on a 14-h light/10-h dark photoperiod in fish water consisting of reverse osmosis water supplemented with a commercially available salt (Instant Ocean). Spawning funnels were placed into the tanks the night prior, and embryos were collected and staged. To increase bioavailability, the chorion was enzymatically removed using pronase (63.6mg/ml, >/= 3.5U/mg, Sigma-Aldrich: P5147) at 4 hours post fertilization (hpf) using a custom automated dechorionator.Chemical exposures: Six hpf dechorionated embryos were placed 1 embryo per well in a 96-well plate prefilled with 90 ul of EM using automated embryo placement systems (AEPS). Ten microliters of each row of dilution plate 2 was added to 2 exposure plates. The final DMSO concentration used was 0.64% (vol/vol). Thirty-two embryos were also exposed to 5uM trimethyltin chloride (positive control). Plates were sealed to prevent evaporation and foil covered to reduce light exposure and kept in a 28C incubator. Embryos were statically exposed until 120 hpf. At 24 hpf, embryos were assessed for photomotor response using a custom photomotor response analysis tool (PRAT) and for developmental toxicity endpoints (MO24: mortality at 24 hpf, DP: developmental progression, SM: spontaneous movement, and NC: notochord distortion). At 120 hpf, locomotor activity was measured using Viewpoint Zebralab and assessed for 18 endpoints. Zebrafish acquisition and analysis program (ZAAP), a custom program designed to inventory, acquire, and manage zebrafish data, was used to collect developmental endpoints as either present or absent (i.e., binary responses were recorded). If mortality occurred for an embryo (at either 24 or 120 hpf), the non-mortality endpoints were not measured.

Row | SMILES | outcome | AC50
1 | CCOC(=O)c1ccc(C2CCC(NC[C@H](O)COc3ccc(O)c(NS(C)(=O)=O)c3)CC2)cc1 (stereo not given in full) | inactive | –
2 | CC(C)(O)c1coc(S(=O)(=O)NC(=O)Nc2c3c(cc4c2CCC4)CCC3)c1 | inactive | –
3 | COc1ccc(/C=C/S(=O)(=O)NC(=O)c2ccc(C)cc2Cl)cc1 | inactive | –
4 | O=C(CCCCCCCCc1cccnc1)N1CCC(C=C(c2ccccc2)c2ccccc2)CC1 | inactive | –
5 | Fc1ccccc1[C@@H](F)COC1CCC(Nc2ncnc3[nH]ncc23)CC1 (stereo not given in full) | inactive | –
6 | CCCCCCCCCCCCCCCO | inactive | –
7 | CC(C)=CCCC(C)=CC=O | inactive | –
8 | CCOC(=O)CC(CC(=O)OCC)(OC(C)=O)C(=O)OCC | inactive | –
9 | CNS(=O)(=O)c1cc(C(=O)N2CCC(CCN3C4CCC3CC(n3c(C)nc5ccccc53)C4)(c3cccc(F)c3)CC2)c(Cl)cc1F (stereo not given) | inactive | –
10 | O=C1CCCCCN1 | inactive | –
11 | O=P(OC(CCl)CCl)(OC(CCl)CCl)OC(CCl)CCl | – | 25.9 µM (active)
12 | CCn1nc(Cc2ccccc2)cc1C1CCN(C[C@H]2C[C@H](N(C)[C@@H](C(=O)O)C(C)C)C[C@@H]2c2cccc(F)c2)CC1 | inactive | –
13 | CC(=O)OC[C@H]1O[C@@](COC(C)=O)(O[C@H]2O[C@H](COC(C)=O)[C@@H](OC(C)=O)[C@H](OC(C)=O)[C@H]2OC(C)=O)[C@@H](OC(C)=O)[C@@H]1OC(C)=O | inactive | –
14 | O=C(NS(=O)(=O)/C=C/c1ccccc1)c1ccc(F)cc1Cl | inactive | –
15 | On1ccccc1=S | – | 0.206 µM (active)
16 | O=C1OC(=O)C2C3C=CC(C3)C12 (stereo not given) | inactive | –
17 | Cc1ccc(O)cc1 | inactive | –
18 | Cc1ccc(N)cc1O | inactive | –
19 | Nc1ccc(Nc2ccccc2)cc1 | – | 34.9 µM (active)
20 | CCCCC(CC)COC(=O)CCCCCCCCC(=O)OCC(CC)CCCC (stereo not given) | inactive | –

Row | SMILES | outcome | AC50
21 | C=CC(=C)CCC=C(C)C | inactive | –
22 | COC(=O)CC(=O)OC | inactive | –
23 | Cc1ccc(C)c(O)c1 | inactive | –
24 | CC(C)CCO | inactive | –
25 | CCCCCCCCO | inactive | –
26 | CC(C)CCCCCCCOC(=O)CCCCC(=O)OCCCCCCCC(C)C | inactive | –
27 | O=C1CCC(N2C(=O)c3ccccc3C2=O)C(=O)N1 (stereo not given) | inactive | –
28 | CC(C)CCCCCCOC(=O)c1ccc(C(=O)OCCCCCCC(C)C)c(C(=O)OCCCCCCC(C)C)c1 | inactive | –
29 | Nc1nc2ncc(CNc3ccc(C(=O)N[C@@H](CCC(=O)O)C(=O)O)cc3)nc2c(=O)[nH]1 | inactive | –
30 | COCCOc1cc2cc(C(=O)NC3CCN(C(C)C)CC3)n(CC(=O)Nc3ccc(Cl)cn3)c2cn1 | inactive | –
31 | NC(=O)NO | inactive | –
32 | O=C(OC[C@H]1O[C@@H](OC(=O)c2cc(O)c(O)c(OC(=O)c3cc(O)c(O)c(O)c3)c2)[C@H](OC(=O)c2cc(O)c(O)c(OC(=O)c3cc(O)c(O)c(O)c3)c2)[C@@H](OC(=O)c2cc(O)c(O)c(OC(=O)c3cc(O)c(O)c(O)c3)c2)[C@@H]1OC(=O)c1cc(O)c(O)c(OC(=O)c2cc(O)c(O)c(O)c2)c1)c1cc(O)c(O)c(OC(=O)c2cc(O)c(O)c(O)c2)c1 | inactive | –
33 | CC(C)c1cccc(C(C)C)c1N1C(=O)c2ccc(O)cc2C1=O | inactive | –
34 | O=C(O)CCN(C1(C(=O)NO)CCCC1)S(=O)(=O)c1ccc(Oc2ccc(F)cc2)cc1 | inactive | –
35 | Oc1ccc2c(c1)-c1ccccc1C2 | – | 39.3 µM (active)
36 | CCCCCCCCCCCCc1ccccc1 | inactive | –
37 | CC1(C)C(=O)N(Br)C(=O)N1Br | inactive | –
38 | COC(=O)c1ccccc1O | inactive | –
39 | O=c1n(CC2CO2)c(=O)n(CC2CO2)c(=O)n1CC1CO1 (stereo not given) | inactive | –
40 | CCc1cc(SCc2sc(-c3ccc(C(F)(F)F)cc3)nc2CN2CCN(c3ccc(OC)cc3)CC2)ccc1OCC(=O)O | inactive | –
